Measurements from PubChem BioAssay (EPA / NIEHS).
Where “and” joins values, the source holds several entries; their conditions need not be identical. Equal entries are not always repeated. A structure can be active in one record and inactive in another. Calls of active or inactive are those of the source. How the source made its calls: active means hit-call score of the fitted dose curve at least 0.9, where 1 is the maximum; inactive means score below 0.9.

Assay: CEETOX_H295R_OHPROG: CeeTox H295R High-throughput Steroidogenesis Assay for OH-Progesterone (OHPROG) (AID 2283435)
Conditions: actives raise or lower the signal
Description: CEETOX_H295R is a cell-based, multiplexed-readout assay that uses H295R, a human adrenal gland cell line, with measurements taken at 48 hours after chemical dosing in a 96-well plate.CEETOX_H295R_OHPROG is one of 23 assay component(s) measured or calculated from the CEETOX_H295R assay. It is designed to make measurements of hormone induction, a form of inducible reporter, as detected with absorbance signals by HPLC-MS-MS technology.Data from the assay component CEETOX_H295R_OHPROG was analyzed into 1 assay endpoint. This assay endpoint, CEETOX_H295R_OHPROG, was analyzed with bidirectional fitting relative to DMSO as the negative control and baseline of activity. Using a type of inducible reporter, gain or loss-of-signal activity using HPLC-MS-MS was used to understand synthesis of 17alpha-hydroxyprogesterone in H295R cell line at 48hr of chemical exposure. To generalize the intended target to other relatable targets, this assay endpoint is annotated to the steroid hormone intended target family, where the subfamily is progestagens.
Cell culture and media preparation procedures were conducted in accordance with OECD Test No. 456 guidelines, with minor modifications. H295R cells (ATCC CRL-2128) were expanded for 5 passages and frozen in batches in liquid nitrogen. Prior to the steroidogenesis assay, H295R cells were thawed and passed at least 4 times. The maximum passage was 10. Cells were maintained in a 1:1 mixture of DMEM/F12 supplemented with 5ml/L ITS+ Premix (BD Bioscience) and 12.5 ml/L Nu-Serum (BD Bioscience). After seeding cells into 96-well plates at 50-60% confluency, cells were allowed to adhere overnight. Prior to chemical testing, culture medium was replaced with 175 uL medium containing 10 uM forskolin to stimulate steroidogenesis for 48 hours. Following prestimulation, forskolin medium was replaced with medium containing test chemical solubilized in DMSO (ensuring a final concentration of 0.1% DMSO). Test chemicals were incubated for 48 hours, then the medium was removed and split into 2 vials containing approximately 75uL each, and stored at -80 C prior to hormone analysis. For steroid quantification, media samples were shipped to OpAns, LLC (Durham, NC) on dry ice, and samples were thawed to room temperature prior to liquid-liquid extraction. Steroid hormones were extracted from media samples using methyl tertbutyl ether (MTBE). An extra derivatization with dansyl chloride was included for estrogen (estrone and estradiol) detection only. Steroid hormones were separated by HPLC, eluted using a reverse phase C18 gradient with electrospray positive ionization, followed by quantification by tandem mass spectrometry (MS/MS). Data were acquired on a MassHunter Workstation Acquisition version B03.01 (Agilent Technologies, Inc.) and processed using MassHunter Quantitative Analysis for QQQ. Accuracy was determined for each hormone analyte from 3 standards to determine upper and lower limits of quantification (ULOQ and LLOQ, respectively) using a 7-point standard curve. Precision and accuracy of the extraction and quantification methods were calculated as the percent relative standard deviation (%RSD) of the spiked standards and percent spiked standard recovered, respectively. […] Test medium was removed following chemical exposure, and cell viability was evaluated in the same wells by MTT. MTT procedures were as follows: after removal of test medium, 500 uL of 0.5 mg/ml of 3-[4,5-dimethylthiazol-2-y]2,5-diphenyltetrazoliumbromide solution was added to the cells. Following a 4-hour incubation at 37 C and 5% CO2 to allow formazan-crystal formation, the MTT solution was removed and blue formazan salt crystals were solubilized using 500uL anhydrous isopropanol with shaking for 20 minutes. Absorbance was read at 570 and 650nm using a Packard Fusion microplate reader. Background correction of absorbance units was used to determine percent change relative to controls. […]

| Structure (SMILES) | outcome | AC50 |
| --- | --- | --- |
| O=C1c2ccccc2C(=O)N1SC(Cl)(Cl)Cl | inactive | – |
| CNC(=O)/C=C(\C)OP(=O)(OC)OC | inactive | – |
| CCc1ccc(C(=O)NN(C(=O)c2cc(C)cc(C)c2)C(C)(C)C)cc1 | inactive | – |
| CC(C)OC(=O)Nc1cccc(Cl)c1 | inactive | – |
| CCC(C)Nc1c([N+](=O)[O-])cc(C(C)(C)C)cc1[N+](=O)[O-] (stereo not given) | – | 71.7 µM (active) |
| CCC(C)(C)C(=O)OC1=C(c2ccc(Cl)cc2Cl)C(=O)OC12CCCCC2 | – | 2.29 µM (active) |
| CC(C)(C)C(O)C(Oc1ccc(Cl)cc1)n1cncn1 (stereo not given) | inactive | 18.3 µM (active) and 3.14 µM (active) and 3.31 µM (active) |
| O=C(NC(=O)c1c(F)cccc1F)Nc1ccc(OC(F)(F)C(F)OC(F)(F)F)c(Cl)c1 (stereo not given) | inactive | – |
| CCCN(CCC)c1c([N+](=O)[O-])cc(C(F)(F)F)cc1[N+](=O)[O-] | inactive | – |
| C#CCN1C(=O)COc2cc(F)c(N3C(=O)C4=C(CCCC4)C3=O)cc21 | inactive | – |
| COP(=S)(OC)Oc1ccc(SC)c(C)c1 | – | 21.5 µM (active) |
| COP(=S)(OC)Oc1ccc([N+](=O)[O-])cc1 | – | 3.28 µM (active) |
| CCCN(CCOc1c(Cl)cc(Cl)cc1Cl)C(=O)n1ccnc1 | inactive | – |
| CNC(=O)Oc1cccc(N=CN(C)C)c1 | inactive | – |
| Clc1ccccc1-c1nnc(-c2ccccc2Cl)nn1 | inactive | – |
| CC(C)N(C(=O)COc1nnc(C(F)(F)F)s1)c1ccc(F)cc1 | inactive | – |
| COc1nn(CSP(=S)(OC)OC)c(=O)s1 | – | 13.6 µM (active) |
| CCN(CC)C(=O)SCc1ccc(Cl)cc1 | inactive | – |
| CC1(C)C(C=C(Cl)Cl)C1C(=O)OC(C#N)c1ccc(F)c(Oc2ccccc2)c1 (stereo not given) | inactive | – |
| CC(C)(C)C(O)/C(=C\c1ccc(Cl)cc1Cl)n1cncn1 (stereo not given) | inactive | – |
| O=[N+]([O-])/N=C1\NCCN1Cc1ccc(Cl)nc1 | inactive | – |
| O=C(O)COc1ccc(Cl)cc1Cl | inactive | – |
| C[C@H]1[C@H](c2ccc(Cl)cc2)SC(=O)N1C(=O)NC1CCCCC1 | inactive | – |
| Oc1cc(Cl)ccc1Oc1ccc(Cl)cc1Cl | inactive | – |
| CNC(=O)CSP(=S)(OC)OC | inactive | – |
| CNC(=O)Oc1ccccc1OC(C)C | inactive | – |
| N#Cc1c(Cl)c(Cl)c(Cl)c(C#N)c1Cl | inactive | – |
| CC[C@H](C)[C@H]1O[C@]2(C=C[C@@H]1C)C[C@@H]1C[C@@H](C/C=C(\C)[C@@H](O[C@H]3C[C@H](OC)[C@@H](O[C@H]4C[C@H](OC)[C@@H](O)[C@H](C)O4)[C@H](C)O3)[C@@H](C)/C=C/C=C3\CO[C@@H]4[C@H](O)C(C)=C[C@@H](C(=O)O1)[C@]34O)O2 (tested in a mixture with another compound) | inactive | – |
| O=[N+]([O-])c1c(Cl)c(Cl)c(Cl)c(Cl)c1Cl | inactive | – |
